# Compound activity from PubChem.
# This excerpt belongs to a sample that is enriched for hits.
# Giardia FBPA inh = blocks Giardia fructose-bisphosphate aldolase activity; purified Giardia FBPA; 0.71% of 290,000 active; Potency, µM (series often up to 59.6 µM), actives largely listed as inhibitors; AID 2451; A8B2U2; further: nearly all actives have a fitted effect of over 55% in size
#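 40 nM FBPA preincubated 10 min at RT with compound (up to 57.5 uM final), then substrate plus GAPDH/TPI/NAD/arsenate coupling and diaphorase/resazurin added. Fluorescence read after 20 min at RT, 525/598 nm.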
# Shiga toxin inh = inhibitors of Shiga toxin in Vero cells | Vero cells, Shiga toxin protein synthesis inhibition reporter | inhibition, % at 38.7 µM | 9.2% of 290,000 active; in the data active means inhibition mostly above about 28%, no sharp cut-off; inactive means mostly below about 43%
# Cycloheximide cs = affects cycloheximide protein synthesis inhibition readout, counter-screen; cell reporter, cycloheximide protein synthesis inhibition counterscreen; max response, %; 12% of 300,000 active; AID 2314; in the data active means max response mostly above about 13%, no sharp cut-off; inactive means mostly below about 14%; further: read at 38.3 µM for the half of the compounds with a filed dose
# RE007 growth inh = less growth of the S. pombe RE007 Vpr strain. S. pombe RE007 Vpr strain, BacTiter-Glo ATP luminescence, 24 h. Potency, µM (highest dose often 92.2 µM), hits mostly inhibitors. 0.21% of 360,000 active. AID 651644; active means well fitted falling curve with a large enough effect; inconclusive means small, poorly fitted or top-dose-only effect; inactive means no such curve, though single readings can be large or run the other way; further: nearly all actives have a fitted effect of over 50% in size
#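 Fission yeast strain RE007, carrying one chromosomally integrated HIV-1 vpr copy, was seeded at OD 0.01 in PMG+AL medium with 23 nL pinned compound. After 24 h at 30 °C and 99% humidity, viability was read by BacTiter-Glo luminescence.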
# Tb PYK inh = blocks Trypanosoma brucei pyruvate kinase | Q57TT1 | TbPYK enzyme, Kinase-Glo Plus ATP luminescence, 45 min | Potency, µM (highest dose often 76.8 µM), actives largely listed as inhibitors | 0.12% of 410,000 active; further: nearly all actives have a fitted effect of over 50% in size
#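 ADP (130 uM final) triggers the TbPYK reaction after compound addition; incubation is 45 min at room temperature. Kinase-Glo Plus is then added and luminescence imaged. Normalized data are fitted to concentration-effect curves.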
# LmPK inh = inhibitors of Leishmania mexicana pyruvate kinase; Potency, µM (doses to about 57.5 µM), actives largely listed as inhibitors; 0.37% of 290,000 active; purified LmPK, Kinase-Glo ATP luminescence, 1 h
# Target sequence (Q27686 whole entry, looked up): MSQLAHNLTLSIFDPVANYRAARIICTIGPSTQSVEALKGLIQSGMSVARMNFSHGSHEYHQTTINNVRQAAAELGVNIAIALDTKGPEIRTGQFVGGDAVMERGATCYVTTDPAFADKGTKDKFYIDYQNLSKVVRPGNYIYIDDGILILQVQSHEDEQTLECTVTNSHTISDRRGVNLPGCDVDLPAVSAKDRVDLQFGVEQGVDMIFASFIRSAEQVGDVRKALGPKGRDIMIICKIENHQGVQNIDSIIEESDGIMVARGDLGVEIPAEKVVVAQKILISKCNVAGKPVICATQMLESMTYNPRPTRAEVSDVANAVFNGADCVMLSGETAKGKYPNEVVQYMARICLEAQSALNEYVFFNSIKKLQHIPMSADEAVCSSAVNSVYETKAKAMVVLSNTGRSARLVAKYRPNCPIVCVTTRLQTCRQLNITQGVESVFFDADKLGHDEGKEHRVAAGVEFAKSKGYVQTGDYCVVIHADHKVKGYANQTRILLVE
#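 Kinase-Glo luminescence read after 1 h RT reaction of 0.1 nM LmPK with 0.5 mM PEP and 0.1 mM ADP. Activity scaled between uninhibited and enzyme-free controls.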
# A number is an active result; 0 = inactive; ? = inconclusive; - = no result shown; + = active, no number; [ ] = remark or other dose. Unless noted, the call rests on the fitted dose curve; in most records, active means well fitted curve in the direction sought with a large enough effect; inconclusive means small, poorly fitted or top-dose-only effect, or another doubt; inactive means no such curve, though single readings can be large; an effect the other way counts as inactive or inconclusive.
SMILES,Giardia FBPA inh,Shiga toxin inh,Cycloheximide cs,RE007 growth inh,Tb PYK inh,LmPK inh
CCn1ncc(C(=O)Nc2cc(C)on2)c1C,0,0,47.3,0,0,0
COc1cc([N+](=O)[O-])ccc1NC(=O)NCc1ccccn1,0,0,12,0,0,0
CCN=C1S/C(=C\c2cn(C(C)=O)nc2-c2ccccc2)C(=O)N1CC,0,0,0,0,0,0
O=C(NCCc1ccccc1)c1cnc2n(c1=O)CCS2,0,111,34,0,0,0[11.5 µM]
COc1cccc(OCCn2c(-c3ccc(Cl)cc3)nc3ccccc3c2=O)c1,-,-,-,-,0,-
Cc1cc(C)cc(-n2ccnc2SCC(=O)Nc2nccs2)c1,0,0,0,0,0,0
CCOc1ccc(NC(=O)c2cc(SC)ccc2Cl)cc1,0,0,0,0,0,0
CC(C)NC(=O)c1cc2ccccc2o1,0,0,0,0,0,0
N#Cc1c(/N=C/c2ccc(O)cc2O)sc2c1C1CCN2CC1,0,0,9.9,0,0,0
C/C(CC(=O)Nc1ccc(Br)cc1)=N\NC(=O)c1cccc(O)c1,0,69,44,0,0,0
O=C(CS(=O)Cc1ccco1)NCC=CCOc1cc(CN2CCCCC2)ccn1 (stereo unspecified),-,-,-,-,0,-
O=C(NN=Cc1ccccc1Cl)c1cccc2ccccc12,-,-,-,0,0,-
Cc1cccc(OCC(=O)O/N=C(\N)c2ccc(Br)cc2)c1,0,0,0,0,0,0
CCCCNC(=O)NNC(=O)c1ccoc1C,0,62,53,0,0,0
Fc1ccc(-c2ccc(Nc3cccc(F)c3)nn2)cc1,0,51,46,0,0,0
CCc1cccc(NC(=O)C2Cc3ccccc3N2C(=O)c2ccccc2)c1 (stereo unspecified),-,-,-,-,0,-
COc1ccc(C(=O)Nc2ccc(OC)c(OC)c2)cc1,0,63,33,0,0,0
CC(Cc1ccccc1)NC(=O)NC(C)Cc1ccccc1 (stereo unspecified),0,69,29,0,0,0
O=C(Nc1ccc2oc(-c3cccnc3)nc2c1)c1ccco1,-,0,36.2,0,0,0
CC1(C)CC(=O)C(C=Nc2cc(C(=O)c3ccccc3)ccc2N)=C(O)C1,0,101,24,0,0,0
CCCc1[nH]n(-c2ccc(F)cc2)c(=O)c1C=NCC1CCCO1 (stereo unspecified),0,0,0,0,0,0
O=C(NC1CC1)c1ccc2snnc2c1,0,0,0,0,0,0
CCCCn1c(=O)n(CC2CCC(C(=O)NCCCOC)CC2)c(=O)c2sccc21 (stereo unspecified),-,-,-,-,0,-
CCc1c(C)[nH]c2ccc(OC)cc2c1=S,?,0,0,0,2µM,?
O=C(CNS(=O)(=O)c1ccc2ccccc2c1)OCc1csc(-c2ccccc2)n1,0,0,20,0,0,0
SMILES,Giardia FBPA inh,Shiga toxin inh,Cycloheximide cs,RE007 growth inh,Tb PYK inh,LmPK inh
Cc1ccc(C2=NNC3(CCOC(C)(C)C3)S2)cc1 (stereo unspecified),0,54.1,36.9,0,0,0
O=C(NCCc1ccccc1)c1noc2c1CCc1ccccc1-2,0,39,19,0,0,0
Cc1cccc(Cl)c1OCCN1CCCC1,25µM,0,0,0,0,0
Cc1ccc(CNC(=O)c2c(C)oc3nc(C)nc(N4CCOCC4)c23)cc1,-,-,-,-,0,-
COc1cc(/C=N/NC(=O)c2cc(-c3cccs3)nc3ccccc23)ccc1O,0,45,0,0,0,0
C/C(=N\NC(=O)c1ccc2c(c1)OCO2)c1ccc(O)cc1,0,41,33,0,0,0
O=C1CN(C(=O)COC(=O)CCC(=O)c2ccc3c(c2)OCCO3)c2ccccc2N1,0,0,19,0,0,0
COc1cccc(CN2C(=O)N(c3ccc(C)cc3)C(=O)C2CC(=O)Nc2cc(OC)cc(OC)c2)c1 (stereo unspecified),-,-,-,-,0,-
CCc1ccc(OCC(=O)NC(=S)Nc2ccc(F)cc2)c(Br)c1,0,0,0,0,0,0
COc1ccc(Cl)cc1NC(=O)C/C(C)=N/NC(=O)Cc1ccccc1,0,44,0,0,0,0
Cc1c(CNCCc2ccccc2Cl)c(C(=O)O)c(C)n1-c1ccccc1,0,0,17,0,0,0
CCc1nn(CC(=O)NCCc2ccc(OC)cc2OC)c(=O)c2cc3sccc3n12,-,-,-,-,0,-
COc1ccc(OC)c(S(=O)(=O)NCCc2sc(C)nc2C)c1,-,-,-,-,0,-
COc1ccc(S(=O)(=O)N2CCC(C(=O)Nc3ccc(Oc4ccccc4)cc3)CC2)cc1OC,-,-,-,-,0,-
Cc1ccc(C(=O)Nc2ccc(F)cc2)cc1S(=O)(=O)N1CCOCC1,-,-,-,-,0,-
CCOC(=O)C(C)Sc1ncc(-c2ccc(Cl)cc2)cn1 (stereo unspecified),0,0,13,0,0,0
O=C(NCc1ccccc1)C1=C[C@H](c2csc3ccccc23)C[C@H](OCCCCO)O1,0,0,0,0,0,0
CCOC(=O)c1[nH]c2ccc(OC)cc2c1NC(=S)N1CCN(c2cccc(C)c2C)CC1,0,0,16.6,0,0,0
CCn1c(SCC(=O)NCc2ccco2)nc2ccccc2c1=O,0,0,0,0,0,0
COc1ccc(NC(=O)c2cccc(OC(F)F)c2)cc1Cl,0,131,39,0,0,0
CC(C)C(CCNC1CCN(C)CC1)c1ccc(Cl)cc1 (stereo unspecified),?,0,0,0,0,0
Cc1ccc(NCc2n[nH]c(=S)n2-c2cccc(Cl)c2)cc1,0,0,0,0,3.5µM,?
CC[n+]1c(C)sc2c3ccsc3ccc21,0,0,0,0,4µM,0
COc1ccc(CN2COc3ccc4c(-c5ccccc5)cc(=O)oc4c3C2)cc1OC,-,-,-,-,0,-
O=c1c(-c2ccc([N+](=O)[O-])cc2)coc2c(O)c(O)ccc12,?,56.8,23.0,?,0,0
SMILES,Giardia FBPA inh,Shiga toxin inh,Cycloheximide cs,RE007 growth inh,Tb PYK inh,LmPK inh
CN(C)C(=O)c1cc(C(=O)c2ccc(C(F)(F)F)cc2F)c[nH]1,0,92.1,42.3,0,0,0
NC(=O)c1sc2nc3c(cc2c1N)CCC3,0,48,22,0,0,0
CCOC(=O)c1ccc2[nH]c3ccccc3c2c1,0,63,37,0,0,0
Cc1nc(SCC(=O)Nc2cccc(C(=O)O)c2)n[nH]1,0,0,0,0,0,0
Cc1ccc(N)c(Cl)c1,0,0,0,-,-,-
Cc1cc2c(s1)c1cnn(Cc3ccc(C)c(F)c3F)c(=O)c1n2C,-,0,0,-,-,-
O=C(CCN1CCC(c2cccs2)=N1)c1cccs1,0,69,42,?,0,0
O=C(NCC1CCCO1)c1csc(Nc2cccc3ccccc23)n1 (stereo unspecified),0,77.3,41.1,0,0,14.1µM
CN(C)C(=O)c1ccc(-c2ccc3ncnc(NC4CCNCC4)c3c2)cc1,0,-,-,-,-,-
O=S(=O)(Nc1ccc2c(c1)OCCO2)c1ccc(F)c(F)c1,0,0,0,0,0,0
Cc1ccc(C2=NN(S(C)(=O)=O)C(c3ccc4c(c3)OCO4)C2)cc1 (stereo unspecified),0,+,76,0,0,0
CC(C)(C)C(=O)O/N=C(\N)c1ccc([N+](=O)[O-])s1,0,0,24,0,0,0
O=C(Cc1sc(-c2ccccc2)nc1-c1ccccc1)Nc1ccccc1,0,0,0,0,0,0
